PubChem BioAssay (Tox21)
Unmarked numbers belong to inactive results. Records with an inconclusive call do not appear. Entries that show only a call come without a potency. Activity calls are given as the source filed them. Unless noted, calls come from the whole dose curve; as a rule, active = well fitted curve in the direction sought with a large enough effect in the repeat runs; inconclusive = weak or mixed curves; inactive = no such curve, though single readings can be large; an effect the other way counts as inactive or inconclusive.

How the values were obtained:
[1] = A CellTox Green Cytotoxicity Assay to monitor cytotoxicity in HepG2 cells - 0 hour (AID 1224882); note: nearly all actives have a fitted effect of over 35% in size
Outline: (§1)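 Measurements at 0, 8, 16, 24, 32 and 40 h of treatment captured CellTox Green fluorescence in HepG2 cells that had been co-plated with reagent and preincubated 5 h at 37 C/5% CO2.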

[2] = A CellTox Green Cytotoxicity Assay to monitor cytotoxicity in HepG2 cells - 32 hour (AID 1224883); note: nearly all actives have a fitted effect of over 50% in size; note: potency is the fitted concentration of half-maximal effect
Outline: as §1

[3] = A CellTox Green Cytotoxicity Assay to monitor cytotoxicity in HEK293 cells - 8 hour (AID 1224884); note: nearly all actives have a fitted effect of over 35% in size
Outline: (§2)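 Tox21 screen in HEK293: membrane-impermeant cyanine dye fluoresces on binding dead-cell DNA; compound pinned 5 h post-seeding, plates held at 37 C, signal read repeatedly through 40 h.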

[4] = qHTS RealTime-Glo MT Cell Viability Assay in HEK293 cells - 24 hour (AID 1224886); note: nearly all actives have a fitted effect of over 50% in size; note: potency is the fitted concentration of half-maximal effect
Outline: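 HEK293 cells were seeded at 600 cells/well together with NanoLuc luciferase and cell-permeant prosubstrate, preincubated 5 h at 37 C/5% CO2, then given compound in DMSO by pintool. Luminescence from viable-cell prosubstrate reduction was read repeatedly over 40 h.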

[5] = qHTS RealTime-Glo MT Cell Viability Assay in HEK293 cells - 8 hour (AID 1224887); note: nearly all actives have a fitted effect of over 50% in size; note: potency is the fitted concentration of half-maximal effect
Outline: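 HEK293 + NanoLuc + prosubstrate, 600 cells/well; 5 h, 37 C/5% CO2; compound 23 nL in DMSO by pintool; 37 C; luminescence read at 0, 8, 16, 24, 32 and 40 h time points.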

[6] = A CellTox Green Cytotoxicity Assay to monitor cytotoxicity in HEK293 cells - 16 hour (AID 1224888); note: nearly all actives have a fitted effect of over 35% in size
Outline: as §2

[7] = qHTS RealTime-Glo MT Cell Viability Assay in HepG2 cells - 0 hour (AID 1224889); note: nearly all actives have a fitted effect of over 50% in size
Outline: (§3)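 HepG2 cells were seeded at 600 cells/well together with NanoLuc luciferase and a cell-permeant prosubstrate, preincubated 5 h at 37 C/5% CO2, then pin-dosed with compounds in DMSO. Nonlytic luminescence from viable cells was read at each time point.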

[8] = A CellTox Green Cytotoxicity Assay to monitor cytotoxicity in HepG2 cells - 8 hour (AID 1224890); note: nearly all actives have a fitted effect of over 45% in size
Outline: as §1

[9] = qHTS assay to identify small molecule antagonists of the estrogen receptor alpha (ER-alpha) signaling pathway using the BG1 cell line in the presence of 0.1 nM 17-beta-estradiol - cell viability counter screen (AID 1259241); note: nearly all actives have a fitted effect of over 40% in size; note: potency is the fitted concentration of half-maximal effect
Outline: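 CellTiter-Fluor read (30 min, 37C) on ER-alpha/ERE-luc VM7Luc4E2 cells; 22 hr compound treatment; agonist 0.1 nM E2 final; same-well multiplex.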

[10] = qHTS assay to identify small molecule antagonists of the androgen receptor (AR) signaling pathway using the MDA cell line in the presence of 0.5 nM R1881 - cell viability counter screen (AID 1259242); note: nearly all actives have a fitted effect of over 45% in size
Outline: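 Concentration-response screen of compounds for toxicity in MDA-kb2 reporter cells: 16 hr at 37C with 0.5 nM R1881, endpoint live-cell protease fluorescence measured in the reporter wells.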

[11] = molecular target: Estrogen receptor (Homo sapiens) (UniProt P03372); assay: qHTS assay to identify small molecule antagonists of the estrogen receptor alpha (ER-alpha) signaling pathway using the BG1 cell line in the presence of 0.1 nM 17-beta-estradiol (AID 1259244); note: nearly all actives have a fitted effect of over 50% in size
Outline: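 Compounds were tested against 0.1 nM (final) 17beta-estradiol in VM7Luc4E2 cells, which express full-length ER-alpha and an ERE-luciferase reporter; luminescence was recorded following 22 h exposure.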

[12] = qHTS assay to identify small molecule HDAC inhibitors (AID 1259364);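 note: wild-type HCT-116 cells with endogenous class I/II HDAC activity; top concentration of the series differs between compounds; nearly all actives have a fitted effect of over 45% in size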
Outline: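 Screening used wild-type human colon HCT-116 cells incubated overnight, dosed with compounds for 2 hours, and assayed with a homogeneous luminogenic HDAC I/II reagent for 30 minutes at room temperature.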

[13] = qHTS assay to identify small molecule HDAC inhibitors - cell viability counter screen (AID 1259365)
Outline: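 To flag cytotoxic hits, 1,500 wild-type HCT-116 cells per well, plated the day before, receive test compounds for 2hr at 37 C before CellTiter-Glo reagent and a luminescence read.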

[14] = qHTS assay to identify small molecule agonists of the sonic hedgehog signaling (Shh) pathway - cell viability counter screen (AID 1259366); note: nearly all actives have a fitted effect of over 50% in size; note: potency is the fitted concentration of half-maximal effect
Outline: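 Fluorescence from CellTiter-Fluor reports live cells in this counter screen. NIH/3T3-derived Gli1-Luc reporter cells receive test compounds for 24hr at 37C; reagent goes in at 23hr.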

[15] = qHTS assay to identify small molecule antagonists of the sonic hedgehog signaling (Shh) pathway - cell viability counter screen (AID 1259367); note: nearly all actives have a fitted effect of over 55% in size; note: potency is the fitted concentration of half-maximal effect
Outline: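 Conditioned medium drove Shh signaling in 3T3 Gli1-Luc cells exposed to compounds at 37C and 5% CO2. Viability was determined from CellTiter-Fluor fluorescence, with reagent incubated 1 hr after 23 hr of treatment.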

[16] = qHTS assay to identify small molecule agonists of the sonic hedgehog signaling (Shh) pathway (AID 1259368; calls by dose curve;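 note: NIH/3T3-derived 3T3Gli1-Luc cells carrying a stable Gli1-driven firefly luciferase reporter; series mostly up to about 92 µM; nearly all actives have a fitted effect of over 15% in size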)
Outline: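 Hedgehog pathway agonism scored by increased firefly luciferase luminescence in 3T3Gli1-Luc cells treated 24 hr at 37 C; detection used a 30 min room-temperature reagent incubation.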

[17] = qHTS RealTime-Glo MT Cell Viability Assay in HepG2 cells - 16 hour (AID 1224885); note: nearly all actives have a fitted effect of over 50% in size
Outline: as §3

[18] = qHTS assay to identify small molecule phospholipidosis (PLD) inducers (AID 1259344; active = well fitted curve in the direction sought with a large enough effect; an effect the other way counts as inactive or inconclusive)
Outline: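 After 4 h attachment on collagen I, HepG2 cells were dosed with compound alongside LipidTOX Red, kept 24 h at 37 C, fixed, and imaged for lamellar phospholipid pits.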

[19] = molecular target: Androgen receptor (Homo sapiens) (UniProt P10275); assay: qHTS assay to identify small molecule antagonists of the androgen receptor (AR) signaling pathway using the MDA cell line in the presence of 0.5 nM R1881 (AID 1259243); note: nearly all actives have a fitted effect of over 50% in size; note: potency is the fitted concentration of half-maximal effect
Outline: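 With R1881 held at 0.5 nM (final), compound effects on MMTV-luciferase expression in MDA-kb2 cells were scored by luminescence after a 16 hr, 37C incubation.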

Chain of Estrogen receptor (Homo sapiens) (P03372 whole entry, looked up): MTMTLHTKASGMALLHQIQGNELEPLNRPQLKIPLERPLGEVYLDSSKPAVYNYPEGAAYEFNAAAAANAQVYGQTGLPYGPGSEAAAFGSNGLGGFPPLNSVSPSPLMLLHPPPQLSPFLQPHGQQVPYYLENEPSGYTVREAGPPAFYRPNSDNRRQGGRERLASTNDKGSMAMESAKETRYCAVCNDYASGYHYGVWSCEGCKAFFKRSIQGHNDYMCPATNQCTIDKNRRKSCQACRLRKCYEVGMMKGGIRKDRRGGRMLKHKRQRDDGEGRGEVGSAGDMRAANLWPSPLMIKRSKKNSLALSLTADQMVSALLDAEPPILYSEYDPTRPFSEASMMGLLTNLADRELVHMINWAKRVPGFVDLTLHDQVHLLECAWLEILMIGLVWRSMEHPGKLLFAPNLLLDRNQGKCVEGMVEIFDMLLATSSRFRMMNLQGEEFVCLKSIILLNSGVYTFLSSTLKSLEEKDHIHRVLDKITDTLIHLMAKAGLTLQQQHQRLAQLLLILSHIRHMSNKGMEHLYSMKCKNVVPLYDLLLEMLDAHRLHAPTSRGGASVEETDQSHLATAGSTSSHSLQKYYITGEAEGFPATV
Chain of Androgen receptor (Homo sapiens) (P10275 whole entry, looked up): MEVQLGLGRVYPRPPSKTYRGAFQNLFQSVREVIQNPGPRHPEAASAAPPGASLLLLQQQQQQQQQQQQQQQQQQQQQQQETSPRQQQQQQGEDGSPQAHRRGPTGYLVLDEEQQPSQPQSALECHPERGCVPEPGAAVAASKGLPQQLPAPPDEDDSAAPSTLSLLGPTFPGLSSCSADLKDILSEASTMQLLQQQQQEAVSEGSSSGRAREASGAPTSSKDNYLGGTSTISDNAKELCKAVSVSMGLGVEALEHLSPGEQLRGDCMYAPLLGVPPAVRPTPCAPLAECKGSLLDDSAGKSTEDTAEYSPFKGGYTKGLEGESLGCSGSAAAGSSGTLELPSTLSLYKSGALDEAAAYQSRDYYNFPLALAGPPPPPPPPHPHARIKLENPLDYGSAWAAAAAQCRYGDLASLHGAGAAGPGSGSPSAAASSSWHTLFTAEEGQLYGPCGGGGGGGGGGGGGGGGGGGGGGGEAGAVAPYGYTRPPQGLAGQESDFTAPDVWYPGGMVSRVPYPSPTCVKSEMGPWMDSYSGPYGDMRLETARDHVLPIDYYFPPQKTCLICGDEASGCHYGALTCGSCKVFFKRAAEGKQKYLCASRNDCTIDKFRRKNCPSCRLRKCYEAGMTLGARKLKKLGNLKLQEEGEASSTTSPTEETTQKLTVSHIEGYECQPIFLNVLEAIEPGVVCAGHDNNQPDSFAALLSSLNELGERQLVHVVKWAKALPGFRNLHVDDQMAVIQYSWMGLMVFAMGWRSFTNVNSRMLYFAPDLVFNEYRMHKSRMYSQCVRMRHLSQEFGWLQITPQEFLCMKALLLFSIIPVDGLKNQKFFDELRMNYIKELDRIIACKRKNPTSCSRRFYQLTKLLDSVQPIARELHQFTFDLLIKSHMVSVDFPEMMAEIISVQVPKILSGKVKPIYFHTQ

SMILES	Potency [1]	Potency [2]	Potency [3]	Potency [4]	Potency [5]	Potency [6]	Potency [7]	Potency [8]	Potency [9]	Potency [10]	Potency [11]	Potency [12]	Potency [13]	Potency [14]	Potency [15]	outcome [16]	Potency [17]	Potency [18]	PLD induction [18]	Potency [19]
C=C(C)C(=O)OCCO	inactive	inactive	inactive	inactive	inactive	inactive	inactive	inactive	inactive	inactive	inactive	inactive	inactive	inactive	inactive	inactive				
C[C@H](CCC(=O)O)[C@H]1CC[C@H]2[C@@H]3CC[C@@H]4C[C@H](O)CC[C@]4(C)[C@H]3C[C@H](O)[C@]12C	inactive			inactive				inactive		inactive		inactive	inactive			inactive	inactive	inactive		
CCN(CC)CCOC(=O)C(Cc1cccc2ccccc12)CC1CCCO1 (stereo unspecified)		inactive	inactive				inactive		inactive	inactive		inactive	inactive	inactive	inactive	inactive	inactive	inactive		
CCCOC(C(=O)OC1CCN(C)CC1)(c1ccccc1)c1ccccc1	inactive	21.3 µM (active)	inactive					inactive	inactive	inactive	inactive	inactive	inactive	13.3 µM (active)		inactive				
O=C(O)CC(=O)C(=O)O		inactive	inactive	inactive	inactive	inactive	inactive		inactive	inactive			inactive	inactive		inactive	inactive			
Nc1c(CC(=O)O)cccc1C(=O)c1ccc(Br)cc1	inactive	inactive		inactive			inactive		inactive	inactive	inactive	inactive	inactive	inactive	inactive	inactive	inactive	inactive		
C=CC(=O)OCCOCCOC(=O)C=C	inactive	49.2 µM (active)	inactive	31 µM (active)	inactive	inactive	inactive		61.4 µM (active)			inactive	inactive	21.8 µM (active)	27.4 µM (active)	inactive				
Cc1cccc(C)c1NC(=O)CN(CC(=O)O)CC(=O)O		inactive	inactive	inactive	inactive	inactive	inactive	inactive	inactive	inactive		inactive	inactive	inactive	inactive	inactive	inactive	inactive		
CN(Cc1ccc(C(C)(C)C)cc1)Cc1cccc2ccccc12	inactive		inactive	inactive	inactive	inactive		inactive	inactive	inactive	inactive	inactive	inactive	inactive	inactive	inactive			-0.504% [at 7.66 µM]	
CC1=CCCC(C)(C)C12CCC(C)O2 (stereo unspecified)	inactive	inactive	inactive	inactive	inactive	inactive			inactive	inactive		inactive	inactive	inactive	inactive	inactive				
O[C@@H](COc1cccc2ncccc12)CN1CCN(C2c3ccccc3[C@@H]3[C@H](c4ccccc42)C3(F)F)CC1 (stereo partly specified)	inactive	inactive	inactive				inactive	inactive	inactive	inactive	inactive	inactive	inactive			inactive				13.3 µM (active)
CCCCCCCCCCO[C@@H]1O[C@H](CO)[C@@H](O)[C@H](O)[C@H]1O	inactive		inactive			inactive		inactive	inactive	inactive	inactive	inactive	inactive	inactive	inactive	inactive	inactive			
CCOC(=O)C(O)c1ccccc1 (stereo unspecified)	inactive		inactive	inactive	inactive	inactive	inactive			inactive	inactive	inactive	inactive	inactive	inactive	inactive	inactive			inactive
O=C1OC(=O)C2C3C=CC(C3)C12 (stereo unspecified)		inactive	inactive	inactive	inactive		inactive	inactive	inactive	inactive		inactive	inactive	inactive	inactive	inactive	inactive			
O=C(Cl)c1cc(C(=O)Cl)cc(C(=O)Cl)c1	inactive		inactive		49 µM (active)		inactive		inactive	inactive	inactive	inactive	inactive		inactive	inactive				
CCCCCCCCCOS(=O)(=O)O	inactive		inactive		inactive	inactive	inactive	inactive	inactive	inactive	inactive	inactive	inactive	inactive	inactive	inactive	inactive			
